# According to PubChem BioAssay (NCATS):
# Records with an inconclusive call do not appear. Where a call stands in place of a potency, no number is given. Unmarked numbers belong to inactive results. The source made the active and inactive calls. The call rests on the fitted dose curve; in most records, active means well fitted cell-killing curve with a large enough effect; inconclusive means small, poorly fitted or top-dose-only effect, or effect the other way; inactive means no such curve, though single readings can be large or run the other way.
# Experiments:
# [1] = Quantitative High-Throughput drug screen in 47 multiple myeloma cell lines against the NCATS MIPE library collection: LP1_DSMZ cell viability assay (AID 1918982); further: nearly all actives have a fitted effect of over 35% in size
# Summary of the method: (§1)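 MIPE 4.0 approved/investigational drugs; 500 cells/well; 48 h 37 °C humidified 5% CO2; CTG luminescence readout; DMSO = 100%, media = 0% viability.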
# [2] = Quantitative High-Throughput drug screen in 47 multiple myeloma cell lines against the NCATS MIPE library collection: KMS28PE_JCRB cell viability assay (AID 1918983); further: nearly all actives have a fitted effect of over 35% in size
# Summary of the method: as §1
# [3] = Quantitative High-Throughput drug screen in 47 multiple myeloma cell lines against the NCATS MIPE library collection: KMS34_JCRB cell viability assay (AID 1918985); further: nearly all actives have a fitted effect of over 40% in size
# Summary of the method: as §1
# [4] = Quantitative High-Throughput drug screen in 47 multiple myeloma cell lines against the NCATS MIPE library collection: OCIMY5_PLB cell viability assay (AID 1918988); further: nearly all actives have a fitted effect of over 65% in size
# Summary of the method: as §1
# [5] = Quantitative High-Throughput drug screen in 47 multiple myeloma cell lines against the NCATS MIPE library collection: OPM1_PLB cell viability assay (AID 1918989); further: nearly all actives have a fitted effect of over 40% in size
# Summary of the method: as §1
# [6] = Quantitative High-Throughput drug screen in 47 multiple myeloma cell lines against the NCATS MIPE library collection: U266_ATCC cell viability assay (AID 1919864); further: nearly all actives have a fitted effect of over 35% in size
# Summary of the method: as §1
# [7] = Quantitative High-Throughput drug screen in 47 multiple myeloma cell lines against the NCATS MIPE library collection: XG6_PLB cell viability assay (AID 1919865); further: nearly all actives have a fitted effect of over 40% in size
# Summary of the method: as §1
# [8] = Quantitative High-Throughput drug screen in 47 multiple myeloma cell lines against the NCATS MIPE library collection: XG1_PLB cell viability assay (AID 1919866); further: nearly all actives have a fitted effect of over 35% in size
# Summary of the method: as §1
# [9] = Quantitative High-Throughput drug screen in 47 multiple myeloma cell lines against the NCATS MIPE library collection: UTMC2_PLB cell viability assay (AID 1919868); details: CellTiter-Glo ATP luminescence, 48 h; viability (% of DMSO control): at 45.8 µM (top of the series); further: nearly all actives have a fitted effect of over 55% in size
# Summary of the method: as §1
# [10] = Quantitative High-Throughput drug screen in 47 multiple myeloma cell lines against the NCATS MIPE library collection: PE2_PLB cell viability assay (AID 1919869); further: nearly all actives have a fitted effect of over 35% in size
# Summary of the method: as §1
# [11] = Quantitative High-Throughput drug screen in 47 multiple myeloma cell lines against the NCATS MIPE library collection: PCM6_Riken cell viability assay (AID 1919870); further: nearly all actives have a fitted effect of over 30% in size
# Summary of the method: as §1
# [12] = Quantitative High-Throughput drug screen in 47 multiple myeloma cell lines against the NCATS MIPE library collection: RPMI8226_ATCC cell viability assay (AID 1919871); further: nearly all actives have a fitted effect of over 30% in size
# Summary of the method: as §1
# [13] = Quantitative High-Throughput drug screen in 47 multiple myeloma cell lines against the NCATS MIPE library collection: OPM2_DSMZ cell viability assay (AID 1919872); further: nearly all actives have a fitted effect of over 30% in size
# Summary of the method: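 We plated 500 myeloma cells per well, pinned in MIPE 4.0 compounds, and incubated for 48 hours at 37C. ATP was then quantified with CellTiter-Glo, with DMSO and media-only wells defining 100% and 0%.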
# [14] = Quantitative High-Throughput drug screen in 47 multiple myeloma cell lines against the NCATS MIPE library collection: KMS11_JCRBsus cell viability assay (AID 1919873); further: nearly all actives have a fitted effect of over 50% in size
# Summary of the method: as §1
# [15] = Quantitative High-Throughput drug screen in 47 multiple myeloma cell lines against the NCATS MIPE library collection: KMS28BM_JCRB cell viability assay (AID 1919874); further: nearly all actives have a fitted effect of over 35% in size
# Summary of the method: as §1
# [16] = Quantitative High-Throughput drug screen in 47 multiple myeloma cell lines against the NCATS MIPE library collection: SKMM1_PLB cell viability assay (AID 1919863); details: SKMM1 myeloma viability, CellTiter-Glo ATP, 48 h; viability: active compounds read low; further: nearly all actives have a fitted effect of over 35% in size
# Summary of the method: as §1
# [17] = Quantitative High-Throughput drug screen in 47 multiple myeloma cell lines against the NCATS MIPE library collection: VP6_DJ cell viability assay (AID 1919867); further: nearly all actives have a fitted effect of over 40% in size
# Summary of the method: as §1
# [18] = Quantitative High-Throughput drug screen in 47 multiple myeloma cell lines against the NCATS MIPE library collection: OCIMY7_PLB cell viability assay (AID 1918987); details: OCI-MY7 myeloma viability, CellTiter-Glo ATP, 48 h; viability (% of DMSO): at 45.8 µM (top of the series); further: nearly all actives have a fitted effect of over 65% in size
# Summary of the method: as §1
# [19] = Quantitative High-Throughput drug screen in 47 multiple myeloma cell lines against the NCATS MIPE library collection: L363_DSMZ cell viability assay (AID 1918984); further: nearly all actives have a fitted effect of over 40% in size
# Summary of the method: as §1
# Potency means the concentration at half of the fitted maximal effect.
SMILES,Potency [1],Potency [2],Potency [3],Potency [4],Potency [5],Potency [6],Potency [7],Potency [8],Potency [9],Potency [10],Potency [11],Potency [12],Potency [13],Potency [14],Potency [15],viability [16] [%],Potency [17],Potency [18],Potency [16],Potency [19]
CC(=O)OC[C@@H]1O[C@@H](n2ccc(=O)[nH]c2=O)[C@H](OC(C)=O)[C@H]1OC(C)=O,inactive,inactive,inactive,inactive,inactive,inactive,inactive,inactive,inactive,inactive,inactive,inactive,inactive,inactive,inactive,,,,,
C#CCC(Cc1cnc2nc(N)nc(N)c2n1)c1ccc(C(=O)N[C@@H](CCC(=O)O)C(=O)O)cc1 (stereo partly drawn),41.8 nM (active),inactive,209 nM (active),inactive,,372 nM (active),41.8 nM (active),59 nM (active),372 nM (active),418 nM (active),,,33.2 nM (active),,33.2 nM (active),117,118 nM (active),,,
CS[C@H]1SC[C@@H]2C(=O)N(C)[C@H](C(C)C)C(=O)OC[C@H](NC(=O)c3cnc4ccccc4n3)C(=O)N[C@H](C)C(=O)N(C)[C@@H]1C(=O)N(C)[C@H](C(C)C)C(=O)OC[C@H](NC(=O)c1cnc3ccccc3n1)C(=O)N[C@H](C)C(=O)N2C,6.6 nM (active),3 nM (active),4.7 nM (active),2.1 nM (active),,6.6 nM (active),1 nM (active),7.4 nM (active),1 nM (active),,,10.5 nM (active),8.3 nM (active),3.3 nM (active),1.7 nM (active),,1 nM (active),41.8 nM (active),9.3 nM (active),
COc1ccc2cc([S+]([O-])Cc3ncc(C)c(OC)c3C)nc2c1,inactive,inactive,inactive,inactive,,,inactive,inactive,,,inactive,inactive,inactive,inactive,,122,inactive,,,
COC1=C(OC)C(=O)C(CC=C(C)CCC=C(C)CCC=C(C)CCC=C(C)CCC=C(C)CCC=C(C)CCC=C(C)CCC=C(C)CCC=C(C)CCC=C(C)C)=C(C)C1=O,inactive,inactive,inactive,,inactive,,inactive,inactive,inactive,inactive,inactive,,inactive,,,99.4,,inactive,,
CC(C)(N)c1ccc(-c2nc3ccccc3nc2-c2ccccc2)cc1,18700 nM (active),18700 nM (active),,23500 nM (active),5900 nM (active),,5900 nM (active),7430 nM (active),,10500 nM (active),10500 nM (active),,,,26400 nM (active),,7430 nM (active),,,3320 nM (active)
C=CC1=C(C(=O)O)N2C(=O)[C@@H](NC(=O)C(=NO)c3csc(N)n3)[C@H]2SC1,inactive,inactive,inactive,inactive,inactive,,inactive,inactive,,,,inactive,inactive,,inactive,,,,,
CC[C@@]1([C@@H]2O[C@@H]([C@H]3O[C@@](O)(CO)[C@H](C)C[C@H]3C)C[C@H]2C)CC[C@H]([C@]2(C)CC[C@]3(C[C@H](O)[C@@H](C)[C@@H]([C@@H](C)[C@@H](OC)[C@H](C)C(=O)O)O3)O2)O1,64.5 nM (active),512 nM (active),724 nM (active),102 nM (active),162 nM (active),363 nM (active),257 nM (active),363 nM (active),182 nM (active),323 nM (active),,229 nM (active),144 nM (active),288 nM (active),575 nM (active),,512 nM (active),229 nM (active),323 nM (active),
O=C(C=CC=Cc1ccc2c(c1)OCO2)N1CCCCC1,inactive,inactive,inactive,,inactive,inactive,,,inactive,inactive,inactive,3720 nM (active),inactive,inactive,,,2640 nM (active),inactive,,
O=C(O)C(=O)Nc1cccc(C2=NN=N[N]2)c1,inactive,inactive,inactive,inactive,inactive,,inactive,inactive,,inactive,inactive,,inactive,,inactive,129,inactive,,,
Cc1nc(NC(=O)N2CCC[C@@H]2C(N)=O)sc1-c1ccnc(C(C)(C)C(F)(F)F)c1,1480 nM (active),296 nM (active),1870 nM (active),935 nM (active),2960 nM (active),,1870 nM (active),3320 nM (active),,4690 nM (active),inactive,,20900 nM (active),166 nM (active),1180 nM (active),,,,6620 nM (active),
Cc1cc(C(=O)NOCCO)c(Nc2ccc(I)cc2F)n(C)c1=O,inactive,inactive,,,,,,,,,inactive,inactive,,inactive,inactive,90.9,,,,inactive
CCOC(=O)C=C[C@H](C[C@@H]1CCNC1=O)NC(=O)[C@@H](CC(=O)[C@@H](NC(=O)c1cc(C)on1)C(C)C)Cc1ccc(F)cc1,inactive,inactive,inactive,inactive,,,,inactive,,inactive,inactive,inactive,inactive,inactive,,138,,,,
